Screening data (PubChem)
This is a sample that favours compounds with a hit; in the whole collection about 2.7% have one here.
CHT PAM – allosteric activators of human choline transporter CHT; Q9GZV3; CHT-expressing cells, membrane potential dye, choline EC20; hits give high values; LV-AA mutant CHT in HEK293 cells; B-score at 10 µM; 310,000 tested, 0.49% active;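 active = initial fluorescence not abnormally high and integrated response B-score, plate-corrected, over 3 SD above library mean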
Target sequence (Q9GZV3 whole entry, looked up): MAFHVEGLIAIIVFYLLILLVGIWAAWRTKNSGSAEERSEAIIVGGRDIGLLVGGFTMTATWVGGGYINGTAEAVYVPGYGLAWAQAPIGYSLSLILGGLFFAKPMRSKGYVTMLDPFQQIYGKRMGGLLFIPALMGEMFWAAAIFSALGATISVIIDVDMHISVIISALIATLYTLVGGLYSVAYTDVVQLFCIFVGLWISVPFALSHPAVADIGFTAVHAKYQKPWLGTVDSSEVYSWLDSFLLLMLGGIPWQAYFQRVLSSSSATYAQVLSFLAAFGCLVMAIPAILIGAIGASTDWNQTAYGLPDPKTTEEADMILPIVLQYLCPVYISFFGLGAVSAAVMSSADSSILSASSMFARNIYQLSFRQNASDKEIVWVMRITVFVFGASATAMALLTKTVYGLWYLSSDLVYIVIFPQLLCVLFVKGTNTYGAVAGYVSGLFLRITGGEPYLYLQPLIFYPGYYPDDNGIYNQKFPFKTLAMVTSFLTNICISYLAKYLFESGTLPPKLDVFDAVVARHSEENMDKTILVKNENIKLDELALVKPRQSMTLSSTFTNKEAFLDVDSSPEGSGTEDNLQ
CHT block – human CHT choline transport inhibition. CHT-expressing cells, membrane potential dye, choline response; hits give low values. B-score at 10 µM. 310,000 tested, 0.86% active. AID 488975;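 active = B-score over 3 SD under the library average, and starting fluorescence ratio not unusually high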;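 note: choline stimulus applied at its EC90 after an EC20 pre-addition; B-score computed on integrated fluorescence ratio after choline addition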
ANO1 block – mouse TMEM16A channel inhibition, primary screen. Q8BHY3. HEK293 TMEM16A/YFP iodide influx fluorescence, ionomycin. normalized B-score (activity score, 25-100; higher = stronger inhibition) at 10 µM. 310,000 tested, 1.2% active;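 active = ratio plate-corrected score three or more library SD toward inhibition, starting fluorescence score within five deviations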;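 note: score derived from kinetic fluorescence span divided by baseline fluorescence per well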
IDE cell inh – inhibits human insulin-degrading enzyme in HEK cells | P14735 | FAbetaB cleavage, fluorescence polarization | inhibition, % at 5.59 µM | 320,000 tested, 0.41% active | AID 434962;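 active = percent inhibition above the average of all tested compounds plus 3 SD, set per screening campaign, cut at about 16% in these data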;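 note: IDE supplied by intact live HEK cells; FP after avidin binding of uncleaved biotin substrate so inhibition keeps polarization high; 0% = DMSO wells and 100% = 60 µM reference IDE inhibitor Ii1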
TMEM16A act – mouse TMEM16A channel activation, primary screen. 340,000 tested, 0.3% active. HEK293 TMEM16A/YFP-H148Q/I152L, iodide quench fluorescence; hits give low values. B-score at 10 µM. Q8BHY3;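 active = fluorescence-ratio B-score plate-corrected deviation score at least 3 library SD below zero, with starting fluorescence score within 5 deviations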;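 note: channel opened by trigger with iodide after compound preincubation; score built on the fluorescence ratio of max minus min over baseline; more negative score means more quench and so TMEM16A activation or potentiation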
IDE act – IDE (human) activation, cell-based. 340,000 tested, 0.073% active. activation, % at 5.96 µM. P14735. AID 493087. HEK cells, FAbeta-B cleavage, fluorescence polarization; 0% vehicle, 100% cell-free pure enzyme wells;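 active = activation above the mean of all tested compounds plus 3 SD, set per screening campaign, cut at about 17% in these data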
CHT inh conf – human CHT inhibition, confirmatory screen. shares compounds with CHT block. CHT-expressing cells, choline membrane potential dye; LV-to-AA substituted CHT, HEK293 cells. CHT activity remaining % of control (hits give low values), % at 10 µM. 2,400 tested, 70% active;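 active = choline transporter activity left, mean of duplicates at 10 µM, below buffer-only control mean minus 3 SD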;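 note: depolarization triggered by choline at its EC90 following an EC20 pre-addition; 0% = hemicholinium-3 full block and 100% = buffer-only control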
HEK293 CHT ctr – activity in parental HEK293 cells lacking CHT; shares compounds with CHT block; membrane potential ratio readout (active if shifted either direction beyond buffer ±3SD; no single direction) at 10 µM; membrane potential dye, choline response; active = decrease or increase beyond buffer ±3SD; AID 493222; 2,400 tested, 4% active;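 note: parental cells lack the transporter so any hit is non-specific; ratio is peak minus trough fluorescence over baseline after EC90 choline challenge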
An asterisk follows results filed as active; i = inactive; x = no result shown.

SMILES	CHT PAM	CHT block	ANO1 block	IDE cell inh	TMEM16A act	IDE act	CHT inh conf	HEK293 CHT ctr
O=C(c1ccc(COc2ccc(Br)cc2)o1)N1N=C(C(F)F)CC1(O)C(F)F (configuration not stated)	i	i	i	4	i	2	x	x
CCc1nnc(NC(=O)CSc2ncc(-c3ccccc3)n2C)s1	i	-5.5*	i	5	i	-1	65%*	i
COc1cccc(CNC(=O)CN2C(=O)NC(c3ccccc3)(c3ccccc3)C2=O)c1	x	x	x	x	i	4	x	x
CCOC(=O)C(=Cc1c[nH]c2ccc(S(=O)(=O)N(C)C)cc12)C(=O)OCC	i	-6.4*	i	0	i	3	33%*	i
Cc1ccc(OCC(=O)Oc2ccc(C(C)C)cc2)cc1	i	i	i	0	i	9	x	x
O=C(N/N=C/C=C/c1ccccc1[N+](=O)[O-])c1cc(-c2cccnc2)nc2ccccc12	i	-9.2*	i	4	i	0	i	i
Oc1cccc(-n2nnnc2SCc2ccccc2F)c1	i	-6.3*	i	-1	i	1	57%*	i
Cc1ccc(Sc2ncccc2NC(=O)c2ccccc2Cl)cc1	i	-5*	i	9	i	x	i	i
O=C(C1CCCC1)N1CCC(CO)(Cc2ccccc2Cl)CC1	i	i	i	2	i	-6	x	x
Cc1cc(OCC(=O)N(Cc2ccccc2)C2CCS(=O)(=O)C2)ccc1Cl (configuration not stated)	i	i	i	0	i	-2	x	x
CN(C)c1ccc(C(O)P(=O)(OCc2ccccc2)c2ccc(N(C)C)cc2)cc1 (configuration not stated)	i	i	i	1	i	x	x	x
Cc1ccc(S(=O)(=O)N2CCN(c3ccccc3)CC2)s1	x	x	x	4	i	4	x	x
COc1cccc(-c2cc(-c3cccnc3)nc(N)c2C#N)c1	i	-7.3*	i	6	i	-1	i	i
CCC(C)c1ccccc1N1CC(C(=O)Nc2ccc(S(=O)(=O)N3CCOCC3)cc2)CC1=O (configuration not stated)	i	i	i	6	i	2	x	x
CC(=O)NCC(=O)N(Cc1ccco1)C1(C(=O)NC2CCCCC2)CCCCC1	i	-5.6*	i	-3	i	4	i	i
O=C1C(=O)N(CCN2CCOCC2)C(c2cccnc2)/C1=C(/O)c1ccc(Cl)cc1 (configuration not stated)	i	-9.5*	i	4	i	4	i	i
O=[N+]([O-])c1ccc(Nc2ccccc2)c2nonc12	i	-6*	i	-2	i	-3	47%*	i
Cc1cc(S(=O)(=O)N2CCN(CC(=O)NCCc3cccs3)CC2)ccc1Br	x	x	x	4	i	-3	x	x
Nc1c(Br)cc(Br)c2c1C(=O)c1c(cccc1S(=O)(=O)O)C2=O	x	x	x	x	i	0	x	x
CN1/C(=C/C(=O)COC(=O)C2COc3ccccc3O2)C(C)(C)c2ccccc21 (configuration not stated)	x	x	x	x	i	-5	x	x
Cc1cccn2c(=O)c(C=O)c(N3CCCCCC3)nc12	i	-6.4*	i	1	i	-1	i	i
Cc1nc2nc(C)c(NS(=O)(=O)c3ccc(CC(C)C)cc3)c(=O)n2[nH]1	i	i	i	-2	i	7	x	x
N#C/C(=N/Nc1ccc(OC(F)(F)F)cc1)C(N)=S	i	-11*	100*	7	i	5	30%*	i
COc1ccc(NC(=O)Cn2nnc(-c3ccccc3F)n2)cc1	i	i	i	1	i	5	x	x
CCCCN(CCCC)CCNC(=O)c1cn(CC)c2ccc(S(=O)(=O)N(C)C3CCCCC3)cc2c1=O	i	-7.1*	i	0	i	2	20%*	i
SMILES	CHT PAM	CHT block	ANO1 block	IDE cell inh	TMEM16A act	IDE act	CHT inh conf	HEK293 CHT ctr
c1cc2c3c(cccc3c1)C(N1CCCCC1)=N2	i	-6*	i	4	i	1	65%*	4.6*
CSc1ccc(C(=O)C2CCCN(C(=O)c3nonc3C)C2)cc1 (configuration not stated)	i	-5.7*	i	0	i	2	60%*	i
CN1CCc2c(n(CC(O)CNCc3ccccc3)c3ccccc23)C1=O (configuration not stated)	i	i	i	-2	i	-4	x	x
CC(=O)NC(c1ccc(C)cc1)c1cc([N+](=O)[O-])c2cccnc2c1O (configuration not stated)	i	i	i	6	i	-5	x	x
CN(C(=O)c1cccc(NC(=O)Cc2ccc(NC(=O)C3CCCN(C(=O)C4CC4)C3)cc2)c1)C1CCC1 (configuration not stated)	x	x	x	x	x	3	x	x
CC(CCc1ccc(O)cc1)NCCC(c1ccccc1)c1ccccc1 (configuration not stated)	i	i	i	3	i	3	x	x
CC(C(=O)OCC(=O)N(C)C1(C#N)CCCCC1)N1C(=O)c2ccccc2C1=O (configuration not stated)	x	x	x	-3	i	2	x	x
CCOc1ccccc1C1C(C#N)=C(N)N(N(C)C)C2=C1C(=O)CCC2 (configuration not stated)	i	i	i	-1	i	-3	x	x
CCCCNS(=O)(=O)c1ccc2nc(SCC(=O)c3ccccc3OC)[nH]c2c1	i	-9.7*	i	-1	i	-1	50%*	i
O=C(NNC(=S)NC(=O)c1sc2ccccc2c1Cl)c1ccc(Cl)cc1	i	-7.3*	100*	3	-9.3*	-14	32%*	i
Cc1ccc(C(=O)Nc2ccccc2)cc1S(=O)(=O)N1CCN(C)CC1	i	i	i	-3	i	5	x	x
CNc1nc(-c2ccc3c(c2)CCN3C(=O)c2cccc(F)c2)cs1	i	-5.2*	i	-5	i	1	i	i
CC1CCN(S(=O)(=O)c2ccc3c(c2)c(=O)c(C(=O)NC2CCCC2)cn3C)CC1	i	-7.3*	i	7	i	-2	52%*	i
COc1ccc(C(=O)Nc2ccnn2C2CCN(C(C)CSC)CC2)cc1 (configuration not stated)	i	i	i	-1	i	6	x	x
